Assay results: PubChem BioAssay (NCI)
About 83,000 compounds went through this panel and 20% of them were active in at least one assay; those are over-represented in the sample as a whole.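 A percent growth of 40 corresponds to 60% growth inhibition; 0 means no net growth; -100 means all cells died. Active threshold: below 10.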 Unmarked numbers belong to inactive results. The source made the active and inactive calls.

The compounds below were run on NCI-H522 lung (assay: NCI-60 one-dose screen, 48 h (100 = growth as untreated, 0 = no growth, -100 = all killed)). Settings: 10 µM unless noted.

Question: Which growth does the source give for `Nc1cc2nc3ccccc3sc-2cc1=O` here?
Answer: 66%

Question: With `COc1ccc(C(=O)/C=C/c2c(Cl)c3c(c(OC)c2Cl)OCC(=O)N3)cc1` as the compound, how does the growth read?
Answer: 12.7%

Question: `COc1cc(NCCCCN=C(N)NC(N)=NC(C)C)c2ncccc2c1` was tested. Which growth did it give?
Answer: -6.15% (active)

Question: Which growth does the source give for `CC/C=C\C[C@H](F)C/C=C1/C(=O)C=C[C@@H]1C/C=C\CCCC(=O)OC` here?
Answer: -26.8% (active)

Question: With `C=C(CN1CCN(c2cccc(C(F)(F)F)n2)CC1)c1ccc(C(=O)Nc2ccccc2N)cc1` as the compound, how does the growth read?
Answer: -45.3% (active)

Question: With `Cn1cc(-c2csc(-c3cn(C)c4ncccc34)n2)c2ccccc21` as the compound, how does the growth read?
Answer: -18.8% (active)

Question: For `COc1ccc2nc3cc(Cl)ccc3c(N3CCN(c4nccc(Nc5ccc(Cl)cc5)n4)CC3)c2c1`, which growth is on record?
Answer: 51.8%

Question: `CCN(CC)CCCC(C)N/C(=C1\C(=O)NC(=O)\C1=C(/NC(C)CCCN(CC)CC)c1cccc(OC)c1)c1cccc(OC)c1` (stereo unspecified) was tested. Which growth did it give?
Answer: -74.9% (active)

Question: With `CC(=O)C1=C(O)C=C2Oc3c(C(=O)/C=C/c4ccccc4)c(O)c(C)c(O)c3[C@]2(C)C1=O` as the compound, how does the growth read?
Answer: 21.6%

Question: With `O=C1/C(=C/c2ccc(Cl)c(Cl)c2)CN(C(=O)CCN2CCC(=NO)CC2)C/C1=C\c1ccc(Cl)c(Cl)c1` as the compound, how does the growth read?
Answer: -90.4% (active)

Question: How did the growth turn out when `CCOC(=O)/C=C/C(=O)[C@H](CC(C)C)NC(=O)[C@H](Cc1ccccc1)NC(=O)OCc1ccccc1` was run?
Answer: 18%

Question: For `Cc1cc2cc3cc(C)c(N(C)C)cc3[n+](C)c2cc1N(C)C`, which growth is on record?
Answer: -5.03% (active)

Question: How did the growth turn out when `COC(=O)[C@@H]1CC[C@]2(C)[C@H](CC[C@@H]3O[C@@]32C)[C@@]1(C)CC(=O)c1ccoc1` was run?
Answer: 80.4%

Question: How did the growth turn out when `O=C(O)c1ccccc1Nc1cccc(S(F)(F)(F)(F)F)c1` was run?
Answer: 61.9%

Question: Which growth does the source give for `COc1ccc(C2c3ccc4ccccc4c3Oc3ncnc(N)c32)cc1` (stereo unspecified) here?
Answer: 46.2%

Question: `CN1CCN(Cc2ccc(NC(=O)c3cncc(C#Cc4cnc(N)c5cccnc45)c3)cc2C(F)(F)F)CC1` was tested. Which growth did it give?
Answer: 28.4%

Question: For `COc1ccc(OCC(=O)Nc2ccc(-c3nc4ccccc4s3)cc2C)cc1`, which growth is on record?
Answer: 61.6%

Question: With `Oc1ccc2c(=S)cc(-c3ccc(Br)cc3)oc2c1O` as the compound, how does the growth read?
Answer: -27% (active)

Question: For `O=C1CC(c2nc3ccccc3s2)CN1C1CCCCC1` (stereo unspecified), which growth is on record?
Answer: 92.7%

Question: `COc1cccc(-n2cc(-c3nc(Nc4cc(C)[nH]n4)c4ccccc4n3)nn2)c1` was tested. Which growth did it give?
Answer: 9.97% (active)

Question: With `CCN(CC)CC#CCOC(=O)[C@]1(C)CCC[C@@]2(C)[C@H]1CC(C=O)=C1C=C(C(C)C)CC[C@@H]12` as the compound, how does the growth read?
Answer: 53.3%

Question: `CC(=O)Nc1ccc2c(c1)c(NC(C)=O)nn2C(=O)Nc1ccc(Cc2ccccc2)cc1` was tested. Which growth did it give?
Answer: 76.3%

Question: With `Cc1cc(Nc2nc(N3CCNCC3)nc3ccccc23)n[nH]1` as the compound, how does the growth read?
Answer: 76.4%

Question: For `COC(=S)SCN(CSC(=S)OC)c1ccc(Cl)cc1`, which growth is on record?
Answer: 79.9%

Question: How did the growth turn out when `CCN(CC)CCC(=O)Nc1ccc(Cn2nnc3c2C(=O)c2nnn(Cc4ccc(NC(=O)CCN(CC)CC)cc4)c2C3=O)cc1` was run?
Answer: -73.5% (active)

Question: `O=C(CCCCN1CCOCC1)Nc1ccc(Cn2nnc3c2C(=O)c2nnn(Cc4ccc(NC(=O)CCCCN5CCOCC5)cc4)c2C3=O)cc1` was tested. Which growth did it give?
Answer: -68.3% (active)

Question: With `COc1ccc(C(=O)c2sc3nc(-c4ccccc4OC)ccc3c2N)cc1OC` as the compound, how does the growth read?
Answer: 50.3%

Question: Which growth does the source give for `O=C1C[C@H](N2C(=O)c3ccccc3S2(=O)=O)C2CO[C@@H]1O2` here?
Answer: -45.6% (active)

Question: With `CC(=O)C1=C(O)C=C2Oc3c(C(=O)/C=C/c4cc(C(F)(F)F)cc(C(F)(F)F)c4)c(O)c(C)c(O)c3[C@]2(C)C1=O` as the compound, how does the growth read?
Answer: -36% (active)

Question: With `CCN(CC)c1ccc(/C=C/C2=[N+](C)c3ccccc3C2(C)C)cc1` as the compound, how does the growth read?
Answer: 5.08% (active)

Question: How did the growth turn out when `c1ccc2c(Nc3cccc4ccccc34)cccc2c1` was run?
Answer: 46.4%

Question: With `CCCCCCCCCCCCCC(=O)C(C)N` (stereo unspecified) as the compound, how does the growth read?
Answer: 0.193% (active)

Question: For `CCOC(=O)C(CC)n1c(=O)c2cc(OC)c(OC)cc2c2cnc3[nH]ccc3c21` (stereo unspecified), which growth is on record?
Answer: 79.3%

Question: `O=C1C2CC=CCC2C(=O)N1CNc1ccc(Cl)cc1` (stereo unspecified) was tested. Which growth did it give?
Answer: 74.7%

Question: How did the growth turn out when `Cc1ccc(SCN2CCN(c3cccc(Cl)c3)CC2)cc1` was run?
Answer: 96%

Question: `Cc1nc2nc(N)nc(N)c2nc1C` was tested. Which growth did it give?
Answer: 89.8%

Question: `CSc1[nH]c2ncnc(N)c2c1C#N` was tested. Which growth did it give?
Answer: 82.6%

Question: For `O=C(CN1CCOCC1)Nc1ccc(Cn2nnc3c2C(=O)c2nnn(Cc4ccc(NC(=O)CN5CCOCC5)cc4)c2C3=O)cc1`, which growth is on record?
Answer: -43% (active)

What follows are compounds tested on A549/ATCC NSCLC in the same assay as above. Settings: 10 µM unless noted.

Question: How did the growth turn out when `Nc1cc2nc3ccccc3sc-2cc1=O` was run?
Answer: 27.3%

Question: How did the growth turn out when `COc1ccc(C(=O)/C=C/c2c(Cl)c3c(c(OC)c2Cl)OCC(=O)N3)cc1` was run?
Answer: 61.1%

Question: For `COc1cc(NCCCCN=C(N)NC(N)=NC(C)C)c2ncccc2c1`, which growth is on record?
Answer: 98.9%

Question: `CC/C=C\C[C@H](F)C/C=C1/C(=O)C=C[C@@H]1C/C=C\CCCC(=O)OC` was tested. Which growth did it give?
Answer: 24.3%

Question: For `C=C(CN1CCN(c2cccc(C(F)(F)F)n2)CC1)c1ccc(C(=O)Nc2ccccc2N)cc1`, which growth is on record?
Answer: 27.3%

Question: With `Cn1cc(-c2csc(-c3cn(C)c4ncccc34)n2)c2ccccc21` as the compound, how does the growth read?
Answer: 23.8%

Question: With `COc1ccc2nc3cc(Cl)ccc3c(N3CCN(c4nccc(Nc5ccc(Cl)cc5)n4)CC3)c2c1` as the compound, how does the growth read?
Answer: 76.4%

Question: For `CCN(CC)CCCC(C)N/C(=C1\C(=O)NC(=O)\C1=C(/NC(C)CCCN(CC)CC)c1cccc(OC)c1)c1cccc(OC)c1` (stereo unspecified), which growth is on record?
Answer: -52.9% (active)

Question: With `CC(=O)C1=C(O)C=C2Oc3c(C(=O)/C=C/c4ccccc4)c(O)c(C)c(O)c3[C@]2(C)C1=O` as the compound, how does the growth read?
Answer: 15%

Question: For `O=C1/C(=C/c2ccc(Cl)c(Cl)c2)CN(C(=O)CCN2CCC(=NO)CC2)C/C1=C\c1ccc(Cl)c(Cl)c1`, which growth is on record?
Answer: -34.6% (active)

Question: For `CCOC(=O)/C=C/C(=O)[C@H](CC(C)C)NC(=O)[C@H](Cc1ccccc1)NC(=O)OCc1ccccc1`, which growth is on record?
Answer: 73.3%

Question: For `Cc1cc2cc3cc(C)c(N(C)C)cc3[n+](C)c2cc1N(C)C`, which growth is on record?
Answer: 25.8%

Question: Which growth does the source give for `COC(=O)[C@@H]1CC[C@]2(C)[C@H](CC[C@@H]3O[C@@]32C)[C@@]1(C)CC(=O)c1ccoc1` here?
Answer: 83.3%

Question: How did the growth turn out when `O=C(O)c1ccccc1Nc1cccc(S(F)(F)(F)(F)F)c1` was run?
Answer: 84.2%

Question: How did the growth turn out when `COc1ccc(C2c3ccc4ccccc4c3Oc3ncnc(N)c32)cc1` (stereo unspecified) was run?
Answer: 97.3%

Question: Which growth does the source give for `CN1CCN(Cc2ccc(NC(=O)c3cncc(C#Cc4cnc(N)c5cccnc45)c3)cc2C(F)(F)F)CC1` here?
Answer: 29%

Question: Which growth does the source give for `COc1ccc(OCC(=O)Nc2ccc(-c3nc4ccccc4s3)cc2C)cc1` here?
Answer: 86.2%

Question: For `Oc1ccc2c(=S)cc(-c3ccc(Br)cc3)oc2c1O`, which growth is on record?
Answer: 3.47% (active)

Question: How did the growth turn out when `O=C1CC(c2nc3ccccc3s2)CN1C1CCCCC1` (stereo unspecified) was run?
Answer: 98.9%

Question: `COc1cccc(-n2cc(-c3nc(Nc4cc(C)[nH]n4)c4ccccc4n3)nn2)c1` was tested. Which growth did it give?
Answer: 35.9%

Question: For `CCN(CC)CC#CCOC(=O)[C@]1(C)CCC[C@@]2(C)[C@H]1CC(C=O)=C1C=C(C(C)C)CC[C@@H]12`, which growth is on record?
Answer: 62.4%

Question: `CC(=O)Nc1ccc2c(c1)c(NC(C)=O)nn2C(=O)Nc1ccc(Cc2ccccc2)cc1` was tested. Which growth did it give?
Answer: 92.1%

Question: For `Cc1cc(Nc2nc(N3CCNCC3)nc3ccccc23)n[nH]1`, which growth is on record?
Answer: 80.8%

Question: How did the growth turn out when `COC(=S)SCN(CSC(=S)OC)c1ccc(Cl)cc1` was run?
Answer: 81.6%

Question: Which growth does the source give for `CCN(CC)CCC(=O)Nc1ccc(Cn2nnc3c2C(=O)c2nnn(Cc4ccc(NC(=O)CCN(CC)CC)cc4)c2C3=O)cc1` here?
Answer: -58.1% (active)

Question: For `O=C(CCCCN1CCOCC1)Nc1ccc(Cn2nnc3c2C(=O)c2nnn(Cc4ccc(NC(=O)CCCCN5CCOCC5)cc4)c2C3=O)cc1`, which growth is on record?
Answer: -68.3% (active)

Question: With `COc1ccc(C(=O)c2sc3nc(-c4ccccc4OC)ccc3c2N)cc1OC` as the compound, how does the growth read?
Answer: 64.6%

Question: For `O=C1C[C@H](N2C(=O)c3ccccc3S2(=O)=O)C2CO[C@@H]1O2`, which growth is on record?
Answer: 89.1%

Question: `CC(=O)C1=C(O)C=C2Oc3c(C(=O)/C=C/c4cc(C(F)(F)F)cc(C(F)(F)F)c4)c(O)c(C)c(O)c3[C@]2(C)C1=O` was tested. Which growth did it give?
Answer: -46.7% (active)

Question: For `CCN(CC)c1ccc(/C=C/C2=[N+](C)c3ccccc3C2(C)C)cc1`, which growth is on record?
Answer: 14.4%

Question: How did the growth turn out when `c1ccc2c(Nc3cccc4ccccc34)cccc2c1` was run?
Answer: 48.1%

Question: With `CCCCCCCCCCCCCC(=O)C(C)N` (stereo unspecified) as the compound, how does the growth read?
Answer: 51.6%

Question: `CCOC(=O)C(CC)n1c(=O)c2cc(OC)c(OC)cc2c2cnc3[nH]ccc3c21` (stereo unspecified) was tested. Which growth did it give?
Answer: 76.1%

Question: Which growth does the source give for `O=C1C2CC=CCC2C(=O)N1CNc1ccc(Cl)cc1` (stereo unspecified) here?
Answer: 93.6%

Question: For `Cc1ccc(SCN2CCN(c3cccc(Cl)c3)CC2)cc1`, which growth is on record?
Answer: 106%

Question: Which growth does the source give for `Cc1nc2nc(N)nc(N)c2nc1C` here?
Answer: 102%

Question: Which growth does the source give for `CSc1[nH]c2ncnc(N)c2c1C#N` here?
Answer: 101%

Question: Which growth does the source give for `O=C(CN1CCOCC1)Nc1ccc(Cn2nnc3c2C(=O)c2nnn(Cc4ccc(NC(=O)CN5CCOCC5)cc4)c2C3=O)cc1` here?
Answer: -11.9% (active)
